{
  "source": "PubChem BioAssay (Tox21)",
  "note": "Records with an inconclusive call do not appear. Activity calls are given as the source filed them. The call rests on the fitted dose curve; in most records, active means well fitted cell-killing curve with a large enough effect in the repeat runs; inconclusive means weak or mixed curves, or effect the other way; inactive means no such curve, though single readings can be large or run the other way.",
  "data": [
    {"test": "qHTS assay to identify small molecule antagonists of the glucocorticoid receptor (GR) signaling pathway - cell viability counter screen (AID 720693); further: nearly all actives have a fitted effect of over 55% in size; further: potency means the concentration at half of the fitted maximal effect; on viability change, negative = cytotoxic: on the % scale 0 is the no-effect control and ±100 the full control effect", "conditions": "GR-bla HeLa viability, CellTiter-Glo luminescence, 18 h, with 5 nM dexamethasone present; series mostly up to 58.5 µM; viability change, negative = cytotoxic: at the top concentration", "from_the_text": "National Center for Advancing Translational Sciences [NCATS]\nNIH Chemical Genomics Center [NCGC]\nU.S. Environmental Protection Agency [EPA]\nNational Institutes of Environmental Health Sciences [NIEHS]\nNational Toxicology Program [NTP]\nU.S. Food and Drug Administration [FDA]\nThe Glucocorticoid receptor (GR) is one of the members of the nuclear receptor family of ligand-dependent transcription factors. GR plays a critical role in carbohydrate, protein and lipid metabolisms and programmed cell death. CellSensor GR-bla HeLa cell line (Invitrogen) contains a beta-lactamase reporter gene under the control of the glucocorticoid response element stably integrated into HeLa cells, a cervical cancer cell line that expresses glucocorticoid receptor. The activation of the reporter gene under culture conditions can be detected by fluorescence intensity. This cell line has been used to screen the Tox21 10K compound library and to identify the compounds that inhibit the GR signaling. The cytotoxicity of the Tox21 compound library against the GR-bla HeLa cell line was tested in parallel by measuring the cell viability using CellTiter-Glo assay in the same wells.\nTox21 Assay Protocol Summary:\nThe GR-bla HeLa cells were dispensed at 1500 cells/5 ul/well in 1536-well black wall/clear bottom plates using a Multidrop Combi (ThermoFisher Scientific, Waltham, MA) dispenser. After the assay plates were incubated at a 37 C/5% CO2 incubator for 4 hours, 23 nL of compounds dissolved in DMSO, positive controls or DMSO only was transferred to the assay plate by a pintool station (Kalypsys, San Diego, CA), followed by addition of 1 uL of dexamethasone (5 nM, final concentration in the well). The plates were incubated at 37 C for 18 hours. After 1 uL of LiveBLAzerTM B/G FRET substrate was added using a Flying Reagent Dispenser (Aurora Discovery, San Diego, CA), the plates were incubated at room temperature (RT) for 2 hours, and fluorescence intensity was measured by an Envision plate reader (PerkinElmer, Shelton, CT). After measurement of bla assay, 3 ul CellTiter-Glo (Promega, Madison, WI) was added to measure the cytotoxicity and the plates were then incubated at RT for 30 min. The luminescence was measured using a ViewLux (Perkin Elmer) plate reader.", "values": [
      {"molecule": "CCC(C)c1cc(C(C)(C)C)c(O)c(C(C)(C)C)c1", "note": "(stereo not given)", "viability change, negative = cytotoxic": "-0.447% (inactive)"},
      {"molecule": "CC(=O)c1ccc2c(c1)N(CCCN1CCC(CCO)CC1)c1ccccc1S2", "viability change, negative = cytotoxic": "-19.1% [at 27 µM] (inactive)"},
      {"molecule": "C=CCOc1ccccc1OCC(O)CNC(C)C", "note": "(stereo not given)", "viability change, negative = cytotoxic": "-0.225% [at 27 µM] (inactive)"},
      {"molecule": "ClCCOCCOCCCl", "viability change, negative = cytotoxic": "-3.68% (inactive)"},
      {"molecule": "CCN(CC)CCNC(=O)c1cc(Br)c(N)cc1OC", "viability change, negative = cytotoxic": "18.8% (inactive)"},
      {"molecule": "CCCCC(=O)OCC(=O)[C@H]1[C@H](C)C[C@H]2[C@@H]3C[C@H](F)C4=CC(=O)C=C[C@]4(C)[C@@]3(F)[C@@H](O)C[C@@]21C", "viability change, negative = cytotoxic": "0.631% (inactive)"},
      {"molecule": "COc1cc(C(=O)OCCCN2CCCN(CCCOC(=O)c3cc(OC)c(OC)c(OC)c3)CC2)cc(OC)c1OC", "viability change, negative = cytotoxic": "-4.98% (inactive)"},
      {"molecule": "CCCCC", "Potency": "inactive"},
      {"molecule": "O=C1CCC(=O)O1", "viability change, negative = cytotoxic": "-2.46% [at 78.9 µM] (inactive)"},
      {"molecule": "CC1=CCCC(C)(C)C12CCC(C)O2", "note": "(stereo not given)", "viability change, negative = cytotoxic": "6.58% (inactive)"},
      {"molecule": "CCCCc1nc2cccnc2n1Cc1ccc(-c2ccccc2-c2nnn[nH]2)cc1", "viability change, negative = cytotoxic": "21.4% (inactive)"},
      {"molecule": "CC(=O)c1ccc2c(c1)N(CCCN(C)C)c1ccccc1S2", "viability change, negative = cytotoxic": "0.6% [at 27 µM] (inactive)"},
      {"molecule": "CCc1c(C(=O)NN2CCCCC2)nn(-c2ccc(Cl)cc2Cl)c1-c1ccc(Br)cc1", "Potency": "12.3 µM (active)"},
      {"molecule": "O=[N+]([O-])c1ccc(NCCO)c(OCCO)c1", "viability change, negative = cytotoxic": "-3.9% (inactive)"},
      {"molecule": "O=C(O)C1(C(=O)Nc2ccc(Cl)cc2Cl)CC1", "viability change, negative = cytotoxic": "-24% (inactive)"},
      {"molecule": "CC(C)(C)Cl", "viability change, negative = cytotoxic": "15% [at 78.9 µM] (inactive)"},
      {"molecule": "CN(C)CCN(Cc1ccc(Cl)cc1)c1ccccn1", "viability change, negative = cytotoxic": "11.1% [at 27 µM] (inactive)"},
      {"molecule": "CCCCc1ncc(/C=C(\\Cc2cccs2)C(=O)O)n1Cc1ccc(C(=O)O)cc1", "viability change, negative = cytotoxic": "8.36% (inactive)"},
      {"molecule": "Cc1cc(N)c2cc(NC(=O)Nc3ccc4nc(C)cc(N)c4c3)ccc2n1", "viability change, negative = cytotoxic": "-9.02% (inactive)"},
      {"molecule": "OC(CN1CCC(Cc2ccc(F)cc2)CC1)c1ccc(Cl)cc1", "note": "(stereo not given)", "viability change, negative = cytotoxic": "-25.1% (inactive)"},
      {"molecule": "CCCCCCCCCCCCN1CCCCCC1=O", "viability change, negative = cytotoxic": "23.3% (inactive)"},
      {"molecule": "c1ccc(-c2ccccn2)nc1", "viability change, negative = cytotoxic": "15.2% (inactive)"},
      {"molecule": "Nc1cccc(S(=O)(=O)c2cccc(N)c2)c1", "viability change, negative = cytotoxic": "-3.74% (inactive)"},
      {"molecule": "CNCCCN1c2ccccc2CCc2ccccc21", "viability change, negative = cytotoxic": "-0.678% [at 27 µM] (inactive)"},
      {"molecule": "CC(=O)OC[C@H]1O[C@@H](n2ncc(=O)[nH]c2=O)[C@H](OC(C)=O)[C@@H]1OC(C)=O", "viability change, negative = cytotoxic": "-23.7% (inactive)"},
      {"molecule": "C=C(C)C(=O)OCCO", "viability change, negative = cytotoxic": "-0.854% [at 78.9 µM] (inactive)"},
      {"molecule": "CC(=O)[O][Al][O]C(C)=O", "Potency": "inactive"},
      {"molecule": "C#CCN(C)CCCOc1ccc(Cl)cc1Cl", "viability change, negative = cytotoxic": "-0.255% (inactive)"},
      {"molecule": "CC(CC=O)c1ccccc1", "note": "(stereo not given)", "viability change, negative = cytotoxic": "-0.631% (inactive)"},
      {"molecule": "CCN(CC)CCNc1ccc(CNC=O)c2sc3ccc(OC)cc3c(=O)c12", "Potency": "38.9 µM (active)"},
      {"molecule": "C[C@H]1C[C@H]2[C@@H]3CCC4=CC(=O)C=C[C@]4(C)[C@@]3(Cl)[C@@H](O)C[C@]2(C)[C@@]1(O)C(=O)CO", "viability change, negative = cytotoxic": "10.5% (inactive)"},
      {"molecule": "CCCCCCCCCOS(=O)(=O)O", "viability change, negative = cytotoxic": "-0.388% (inactive)"},
      {"molecule": "COc1ccc(C(=O)Nc2nc3ccccc3c(NCc3ccccc3)c2C#N)cc1", "viability change, negative = cytotoxic": "-10.5% (inactive)"},
      {"molecule": "CCCCCCCCCCCCCCOS(=O)(=O)O", "viability change, negative = cytotoxic": "4.44% (inactive)"},
      {"molecule": "O=P(O)(OCc1ccccc1)OCc1ccccc1", "viability change, negative = cytotoxic": "-8.41% (inactive)"},
      {"molecule": "CCCCOC(=O)CCCCCCCC(=O)OCCCC", "viability change, negative = cytotoxic": "15.9% (inactive)"},
      {"molecule": "O=C(O)c1ccccc1Cl", "viability change, negative = cytotoxic": "-0.325% (inactive)"},
      {"molecule": "C1CCCNCCC1", "viability change, negative = cytotoxic": "-6.48% (inactive)"},
      {"molecule": "Brc1c2ccccc2cc2ccccc12", "viability change, negative = cytotoxic": "-2.32% [at 78.9 µM] (inactive)"},
      {"molecule": "C=C(C)C(=O)OCCOCC", "viability change, negative = cytotoxic": "-9.68% [at 78.9 µM] (inactive)"}
    ]}
  ]
}
